Results on 10 molecules are retold here after article PMC5540273 (PLoS ONE, 2017).

For assay [1], the system named is T1, RSK2(Kin.Dom.1-N-terminal).
T1 construct: gene RPS6KA3
Conditions: concentration: 1 μM, replicates: in singlicate, n = 1.

In assay [2] the test system is T2, RSK2(Kin.Dom.2-C-terminal).
T2 construct: gene RPS6KA3
Conditions: concentration: 1 μM, replicates: in singlicate, n = 1.

For assay [3], the system named is T3, RSK3(Kin.Dom.1-N-terminal).
T3 construct: gene RPS6KA2
To be noted: concentration: 1 μM, replicates: in singlicate, n = 1.

Assay [4] has as its system T4, RSK3(Kin.Dom.2-C-terminal).
T4 construct: gene RPS6KA2
To be noted: concentration: 1 μM, replicates: in singlicate, n = 1.

In assay [5] the test system is T5, RSK4(Kin.Dom.1-N-terminal).
T5 construct: gene RPS6KA6
Conditions: concentration: 1 μM, replicates: in singlicate; n = 1.

For assay [6], the system named is T6, RSK4(Kin.Dom.2-C-terminal).
T6 construct: gene RPS6KA6
Conditions: concentration: 1 μM, replicates: in singlicate, n = 1.

Another assay has as its system S6K1. To be noted: concentration: 1 μM, replicates: in singlicate, n = 1.
The next assay relates to SBK1. To be noted: concentration: 1 μM, replicates: in singlicate, n = 1.
The test system of a further assay is SGK2. Conditions: concentration: 1 μM, replicates: in singlicate, n = 1.
The test system of the next assay is SGK3. To be noted: concentration: 1 μM, replicates: in singlicate, n = 1.
The subject of the next assay is SGK. To be noted: concentration: 1 μM, replicates: in singlicate, n = 1.
The next assay deals with SIK2. To be noted: concentration: 1 μM, replicates: in singlicate, n = 1.
Another assay relates to SIK. To be noted: concentration: 1 μM, replicates: in singlicate, n = 1.
The test system of another assay is SLK. To be noted: concentration: 1 μM, replicates: in singlicate; n = 1.
A further assay relates to T7, SNARK.
T7 construct: gene NUAK2
To be noted: concentration: 1 μM, replicates: in singlicate, n = 1.

The next assay has as its system SNRK. Conditions: concentration: 1 μM, replicates: in singlicate, n = 1.
Another assay deals with SRC. Conditions: concentration: 1 μM, replicates: in singlicate; n = 1.
Another assay relates to SRMS. To be noted: concentration: 1 μM, replicates: in singlicate, n = 1.
In a further assay the test system is SRPK1. To be noted: concentration: 1 μM, replicates: in singlicate, n = 1.
The next assay deals with SRPK2. Conditions: concentration: 1 μM, replicates: in singlicate, n = 1.

Values joined by “and” are separate entries in the source; they are usually repeats but may differ in a detail not shown here. Equal values may be shown once. Read-outs that look alike come from different tables or passages of the source.
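Further: KINOMEscan kinase panel screen.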

On to `CN(C(=O)c1ccc(-c2cc(-c3c[nH]nc3-c3ccccn3)ccn2)cc1)C1CCOCC1` [GW810083], for which the “%Inh” value in assay [1] was determined as 6%; in assay [2], 20%; in [3], 0%; in assay [4] it was 16%; in [5] it was 0%; in assay [6], 53%. In addition, the “%Inh” value is listed as 0% in the assay on S6K1; 0% with SBK1; 8% in the assay on SGK2; 0% in the assay with SGK3; 18% in the assay on SGK; 0% with SIK2. Besides, the “%Inh” value in the assay with SIK, in the assay on SLK, in the assay with SNARK, in the assay with SNRK, in the assay with SRC and with SRMS was 0% each time. The “%Inh” value was 0% in the assay with SRPK1 and 14% in the assay with SRPK2.

Turning to `C[C@@H](Oc1cc(-n2cnc3ccc(NC(=O)NC(C)(C)C)cc32)sc1C(N)=O)c1ccccc1Cl` [GSK346294], the “%Inh” value in [1] came to 0%; in [2] it was 11%; in assay [3], 0%; in assay [4], 9%; in assay [5], 0%; in assay [6], 26%. In addition, the “%Inh” value in the assay with S6K1 is listed as 0%; in the assay with SBK1 it was 0%; in the assay with SGK2 it was 10%; with SGK3 it was 19%; with SGK, 0%; with SIK2, 0%. The “%Inh” value in the assay with SIK was determined as 0%; with SLK, 59%; in the assay on SNARK, 21%; in the assay with SNRK it was 0%; in the assay on SRC, 0%; in the assay on SRMS, 0%. For the same molecule, the “%Inh” value with SRPK1 was 20%; with SRPK2, 12%.

For `COc1cc(Nc2nccc(N3CCC(NC(=O)c4cccc(NC(C)=O)c4)C3)n2)cc(OC)c1OC` (centres unmarked) [GSK1379754], the “%Inh” value in [1] came out at 3%; in assay [2], 22%; in assay [3], 26%; in assay [4], 0%; in assay [5], 1%; in [6], 0%. Besides, the “%Inh” value with S6K1 is reported as 10%; in the assay on SBK1 it was 9%; in the assay on SGK2 it was 0%; in the assay on SGK3, 0%; with SGK it was 0%; in the assay with SIK2, 12%. Also, the “%Inh” value in the assay on SIK came to 10%; in the assay with SLK, 32%; in the assay with SNARK, 57%; in the assay on SNRK, 0%; in the assay with SRC, 25%; in the assay on SRMS it was 0%. Besides, the “%Inh” value in the assay on SRPK1 worked out at 61%; in the assay on SRPK2 it was 0%.

On to `CC(C)Oc1ccc2c(-c3ccnc(Nc4ccc(N5CCN(C)CC5)cc4)n3)cnn2n1` [GW696155], for which the “%Inh” value in assay [1] worked out at 44%; in assay [2], 28%; in [3], 7%; in [4] it was 77%; in assay [5], 0%; in assay [6] it was 95.1%. Further, the “%Inh” value was 44% in the assay on S6K1; 88% in the assay with SBK1; 52% with SGK2; 58% with SGK3; 88% in the assay on SGK; 83% in the assay with SIK2. The “%Inh” value in the assay with SIK is on record as 79%; in the assay with SLK it was 10%; in the assay with SNARK, 99.6%; in the assay on SNRK, 23%; in the assay on SRC, 66%; in the assay on SRMS it was 0%. Further, the entries for the “%Inh” value in the assay with SRPK1 and in the assay with SRPK2 were 85% and 54%, respectively.

Take `COc1cc2ncn(-c3cc(OCc4sccc4Cl)c(C(N)=O)s3)c2cc1OC` [GSK448459]: the “%Inh” value in [1] came to 30%; in [2] it was 21%; in assay [3], 10%; in [4], 0%; in [5], 14%; in assay [6], 20%. For the same molecule, the “%Inh” value with S6K1 worked out at 3%; with SBK1 it was 4%; in the assay on SGK2, 0%; in the assay with SGK3 it was 0%; in the assay on SGK, 0%; in the assay with SIK2, 13%. Besides, the “%Inh” value with SIK is 8%; in the assay with SLK, 99%; with SNARK, 80%; in the assay on SNRK it was 0%; in the assay on SRC, 0%; in the assay on SRMS, 0%. The “%Inh” value in the assay on SRPK1 is listed as 88%; with SRPK2, 0%.

Turning to `CCn1cnc2c(N)ncnc21` [GW345098], the “%Inh” value is on record as 0% in [1]; 14% in [2]; 0% in assay [3]; 24% in assay [4]; 0% in assay [5]; 26% in [6]. In addition, the “%Inh” value is on record as 17% in the assay on S6K1; 0% with SBK1; 22% in the assay on SGK2; 0% in the assay with SGK3; 25% with SGK; 2% with SIK2. Further, the “%Inh” value in the assay with SIK is 19%; in the assay with SLK it was 18%; in the assay on SNARK, 0%; in the assay with SNRK, 0%; in the assay on SRC it was 20%; in the assay with SRMS, 12%. For the same molecule, the “%Inh” value in the assay on SRPK1 worked out at 24%; in the assay with SRPK2 it was 19%.

Consider `COCCNC(=O)c1ccc(-c2cc(C(=O)NC3CC3)cc(F)c2C)cc1` [GW868318], for which the “%Inh” value in [1] is recorded as 40%; in assay [2], 29%; in [3], 16%; in assay [4], 0%; in assay [5], 41%; in assay [6] it was 0%. Moreover, the “%Inh” value in the assay on S6K1 was found to be 29%; in the assay on SBK1, 48%; with SGK2, 20%; in the assay on SGK3, 21%; in the assay with SGK, 36%; with SIK2, 0%. The “%Inh” value with SIK came out at 6%; with SLK, 0%; with SNARK, 16%; in the assay with SNRK, 16%; in the assay on SRC it was 23%; in the assay on SRMS, 24%. The “%Inh” value came out at 7% with SRPK1 and 0% in the assay on SRPK2.

In the case of `CC(C)(CN)c1nc(-c2ccc(Cl)c(O)c2)c(-c2ccncc2)[nH]1.O=C(O)C(F)(F)F` [SB-477794], the “%Inh” value in [1] (1 µM) is 0% and 11%; in [2] (1 µM), 36% and 27%; in [3] (1 µM) it was 6% and 2%; in assay [4] (1 µM), 0% and 2%; in [5] it was 0%; in [6] (1 µM), 90.6% and 89%. For the same molecule, the “%Inh” value was 43% and 37% in the assay with S6K1 (1 µM); 5% and 6% in the assay on SBK1 (1 µM); 2% and 0% in the assay on SGK2 (1 µM); 0% and 7% in the assay with SGK3 (1 µM); 23% and 3% in the assay on SGK (1 µM); 78% and 71% in the assay on SIK2 (1 µM). The “%Inh” value in the assay on SIK (1 µM) was 21% and 33%; with SLK, 99.3%; in the assay with SNARK (1 µM), 0% and 7%; in the assay with SNRK (1 µM) it was 11% and 0%; in the assay with SRC, 99.9%; with SRMS (1 µM), 0% and 15%. Moreover, the “%Inh” value is 17% and 42% in the assay with SRPK1 (1 µM); 26% and 74% in the assay with SRPK2 (1 µM).

With `c1ccc(-c2n[nH]cc2-c2ccnc3ccccc23)nc1` [GW271431], the “%Inh” value in assay [1] is reported as 0%; in assay [2], 0%; in [3], 0%; in assay [4], 0%; in assay [5] it was 0%; in [6] it was 48%. For the same molecule, the “%Inh” value with S6K1 is listed as 1%; in the assay with SBK1, 9%; in the assay with SGK2 it was 6%; in the assay with SGK3 it was 10%; in the assay on SGK it was 0%; with SIK2, 9%. Moreover, the “%Inh” value stood at 8% with SIK; 16% in the assay with SLK; 0% in the assay with SNARK; 0% in the assay on SNRK; 7% in the assay on SRC; 0% in the assay with SRMS. Further, the figures for the “%Inh” value in the assay with SRPK1 and in the assay with SRPK2 were 25% and 0%, respectively.

Regarding `O=C(c1ccc(-c2cc(-c3c[nH]nc3-c3ccccn3)ccn2)cc1)N1CCOCC1` [GW812171], the “%Inh” value was determined as 31% in [1]; 0% in assay [2]; 0% in [3]; 0% in assay [4]; 9% in assay [5]; 24% in assay [6]. Further, the “%Inh” value with S6K1 was found to be 13%; in the assay on SBK1, 0%; in the assay on SGK2 it was 0%; in the assay with SGK3, 16%; in the assay with SGK, 2%; in the assay with SIK2 it was 0%. For the same molecule, the “%Inh” value is listed as 0% with SIK; 0% with SLK; 16% in the assay on SNARK; 10% in the assay on SNRK; 1% in the assay on SRC; 28% in the assay on SRMS. Further, the “%Inh” value in the assay with SRPK1 and in the assay with SRPK2 was 0% in each case.
